HP1b chromo inh: HTS for Inhibitors of HP1-beta Chromodomain Interactions with Methylated Histone Tails; Chromobox protein homolog 1 (Homo sapiens), P83916; AlphaScreen HP1-beta / biotin-H3K9me3 peptide binding; Potency, µM (doses to about 114 µM), without a hit: at the top dose activity change, negative = inhibition, most hits filed as inhibitors; actives 0.56% (n = 390,000); AID 540317, 2011; also: nearly all actives have a fitted effect of over 70% in size
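Compound inhibition of the preformed complex between 50 nM HP1-beta and 50 nM biotinylated H3K9me3 peptide was read by AlphaScreen. Buffer was PBS pH 7.4 with 0.01% Tween-20. Incubations ran 30 min at room temperature, with 10 ug/mL donor/acceptor beads.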
G9a inh: qHTS Assay for Inhibitors of Histone Lysine Methyltransferase G9a; actives 8.8% (n = 350,000); G9a H3K9 monomethylation, AlphaScreen, 2 h; Potency, µM (highest dose often 102 µM), inactives show top-dose activity, negative = inhibition, usual class: inhibitors; also: % is scaled to controls: 0 for no effect and ±100 for the full control effect; nearly all actives have a fitted effect of over 75% in size
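AlphaScreen detection with an anti-monomethyl H3K9 antibody quantified product after a 2 h room-temperature reaction containing 500 nM biotinylated H3K9 peptide, 20 µM SAM and 20 nM enzyme, which had been preincubated 15 min with compound.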
L3MBTL1 inh: qHTS Assay for the Inhibitors of L3MBTL1 | Lethal(3)malignant brain tumor-like protein 1 (Homo sapiens), Q9Y468 | AlphaScreen L3MBTL1–H3K9me1 peptide binding | Potency, µM (top dose mostly 57.1 µM), for inactives: at the highest dose activity, negative = inhibition, usual class: inhibitors | actives 0.66% (n = 230,000) | AID 485360, 2010; also: % is scaled to controls: 0 for no effect and ±100 for the full control effect; nearly all actives have a fitted effect of over 60% in size
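L3MBTL1 (50 nM) pre-complexed 30 min with biotinylated H3(1-15)K9me1 peptide (75 nM), then compounds added for 30 min at room temperature; AlphaScreen streptavidin donor/nickel chelate acceptor beads (10 ug/mL final) read after 30 min dark incubation.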
BAZ2B block: qHTS Assay for Inhibitors of BAZ2B; actives 4.4% (n = 360,000); AID 504333, 2011; Bromodomain adjacent to zinc finger domain protein 2B (Homo sapiens), Q9UIF8; AlphaScreen BAZ2B-H3K14Ac peptide displacement; Potency, µM (top dose mostly 114 µM), for inactives: top-dose activity change, negative = inhibition, most hits filed as inhibitors; also: % is scaled to controls: 0 for no effect and ±100 for the full control effect; nearly all actives have a fitted effect of over 60% in size
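Protein-peptide AlphaScreen: BAZ2B 50 nM, b-H3K14Ac 50 nM, 1x PBS pH 7.4 + 0.01% Tween-20. Preincubation 30 min RT; cpd 30 min RT (top 110 uM); beads 20 min RT, light-protected.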
JMJD2A Tudor inh: qHTS Assay for Inhibitors of JMJD2A-Tudor Domain | actives 4.4% (n = 390,000) | AlphaScreen JMJD2A-Tudor / H3K4me3 peptide binding | Potency, µM (top dose mostly 114 µM), for the others: at the top dose activity change, negative = inhibition, most hits filed as inhibitors; also: % is scaled to controls: 0 for no effect and ±100 for the full control effect; nearly all actives have a fitted effect of over 50% in size
Target sequence (O75164 whole entry, looked up, the tested form may be a part): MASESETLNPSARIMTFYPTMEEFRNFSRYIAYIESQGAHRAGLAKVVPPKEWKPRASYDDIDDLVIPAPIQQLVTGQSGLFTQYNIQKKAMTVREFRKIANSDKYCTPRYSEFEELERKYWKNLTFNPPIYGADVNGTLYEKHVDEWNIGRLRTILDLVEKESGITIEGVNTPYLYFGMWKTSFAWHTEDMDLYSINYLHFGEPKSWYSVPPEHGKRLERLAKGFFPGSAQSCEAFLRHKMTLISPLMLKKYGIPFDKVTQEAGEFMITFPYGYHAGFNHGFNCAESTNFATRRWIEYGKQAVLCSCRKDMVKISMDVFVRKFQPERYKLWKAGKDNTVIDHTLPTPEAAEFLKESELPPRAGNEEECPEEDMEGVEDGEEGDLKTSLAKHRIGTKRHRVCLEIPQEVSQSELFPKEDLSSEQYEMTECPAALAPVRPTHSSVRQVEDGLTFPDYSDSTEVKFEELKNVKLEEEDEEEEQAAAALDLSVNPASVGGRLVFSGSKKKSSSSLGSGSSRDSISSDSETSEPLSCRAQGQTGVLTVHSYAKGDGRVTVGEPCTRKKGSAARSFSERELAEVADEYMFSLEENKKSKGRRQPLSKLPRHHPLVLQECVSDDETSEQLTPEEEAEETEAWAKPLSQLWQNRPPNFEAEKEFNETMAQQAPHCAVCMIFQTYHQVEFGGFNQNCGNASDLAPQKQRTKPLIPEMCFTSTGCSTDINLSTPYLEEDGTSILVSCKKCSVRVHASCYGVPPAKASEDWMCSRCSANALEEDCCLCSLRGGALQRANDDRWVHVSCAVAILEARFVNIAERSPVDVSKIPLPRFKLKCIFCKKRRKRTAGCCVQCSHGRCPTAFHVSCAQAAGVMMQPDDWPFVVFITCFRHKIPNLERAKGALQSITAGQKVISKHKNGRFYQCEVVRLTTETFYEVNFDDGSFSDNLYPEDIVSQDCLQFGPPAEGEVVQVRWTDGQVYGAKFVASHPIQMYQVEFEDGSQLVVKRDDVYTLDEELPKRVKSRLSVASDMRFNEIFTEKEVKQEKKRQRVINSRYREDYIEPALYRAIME
* = called active by the depositor; ? = inconclusive; · = no result shown; ! = not active in a repeat; [ ] = dose if it differs, or a comment. Hits are enriched below; roughly 11% of the tested compounds scored in any of these assays. Calls follow the shape of the dose curve; as a rule, active = well fitted inhibition curve with a large enough effect; inconclusive = small, poorly fitted or top-dose-only effect; inactive = no such curve, though single readings can be large or run the other way. Potency is read from the fitted curve at half-maximal effect.

SMILES | HP1b chromo inh | G9a inh | L3MBTL1 inh | BAZ2B block | JMJD2A Tudor inh
O=C(NNC(=S)NCc1ccco1)c1cccs1 | 13% | ? | 11% | -4% | ?
COc1ccc(Br)c(C(=O)Nc2cc3c(cc2N2CCCCC2)n(C)c(=O)c(=O)n3C)c1 | 3% | -33%[59 µM] | · | -16% | -20%
CCN=c1scc(-c2ccc3c(c2)NC(=O)CO3)n1N=C1CCCC1 | ? | ? | -10% | 50µM* | ?
CC(=O)c1coc2c1cc(O)c1ccccc12 | 9% | -21% | · | 8% | -12%
O=C(O)c1ccccc1-c1ccccc1C(=O)Nc1ccccc1 | 15% | -3%[12.7 µM] | 4% | -3% | -8%
CCC(C)C(=O)N1CCc2cc(-c3csc(N)n3)ccc21 (stereo not given) | 0% | ? | 0% | ? | -25%
COc1ccnc(CSC(N)=Nc2ccc(F)cc2)c1 | -11% | 7.1µM* | -3% | 50µM* | 22µM*
CC1(OC(=O)CCc2ccccc2)C(=O)C=C2C=C3CCCN3C=C2C1=O (stereo not given) | -9% | -39%[59 µM] | · | 56µM* | 56µM*
CCCCC/C=C/C=C1/C(=O)C=C[C@@H]1C/C=C\CCCC(=O)O | · | 22µM*! | · | · | ·
Cc1cc(C(=O)OCC(=O)c2ccc(Cl)c([N+](=O)[O-])c2)c2cccc(C)c2n1 | -10% | ? | ? | ? | 22µM*
Cc1ccc(-c2c(C(=O)NCCc3ccccc3)oc(=O)c3ccccc23)cc1 | 39% | 9%[59 µM] | · | · | -5%
COC(=O)c1sc2nc(SCc3ccccc3C)n(N)c(=O)c2c1C | 31% | 11% | 3% | 5% | 9%
Cc1ccc(C(=O)CN2CCN(c3ccccn3)CC2)c(C)c1 | 36% | 40µM* | · | -15% | -19%
Cc1cc2ncc(S(C)(=O)=O)c(N)n2n1 | 4% | 2% | 6% | -7% | 13µM*
COCCN1C=C2C(=O)C(C)(OC(=O)CCC(=O)OC)C(=O)C(Br)=C2C=C1c1ccc(OC)cc1 (stereo not given) | -8% | · | · | · | ?
Cc1nc(S(=O)(=O)N(C)Cc2ccccc2)c(C#N)c(C)c1Cl | 53% | 7%[0.501 µM] | 2% | 5% | 6%
CCCCCn1c(CCCNC(=O)c2ccccc2)nc2ccccc21 | 16% | 6%[59 µM] | · | 0% | -12%
CN1COc2ccc3ccccc3c2C1 | 43% | 2.2µM* | · | ? | -10%
Cc1cccc(CN2CCCC(C(=O)N3CCc4ccccc4C3)C2)c1 (stereo not given) | 26% | 13µM* | · | 50µM* | 1%
O=C(NCCN1C(=O)S/C(=C\c2cccnc2)C1=O)c1cc(S(=O)(=O)N2CCOCC2)ccc1F | 40% | 40µM* | -4% | -6% | ?
Cc1csc(CN(C)C(=O)CC2C(=O)NCCN2Cc2ccc(F)cc2Cl)n1 (stereo not given) | 41% | 22µM* | · | -17% | -3%
O=S(=O)(c1ccc(Cl)cc1)c1cnc2ccccc2n1 | 28% | -1% | 3% | -17% | -29%
CN(C)c1ccc(CNc2nc(-c3ccccc3)nn2S(C)(=O)=O)cc1 | ? | 28µM* | -24% | 35µM* | 56µM*
COC(=O)c1ccccc1S(=O)(=O)N1CCC(C(=O)OCC(=O)c2ccccc2OC)CC1 | 28% | 40µM* | 22% | -31% | -14%
C#CCOCCOCCOCCNc1nc(N2CCN(C(=O)[C@H](CCCCN)n3cc(CN)nn3)CC2)nc(N2CCN(C(=O)[C@H](CCC(=O)O)n3cc([C@@H](N)[C@H](C)CC)nn3)CC2)n1 | 4% | · | -4% | · | 56µM*
SMILES | HP1b chromo inh | G9a inh | L3MBTL1 inh | BAZ2B block | JMJD2A Tudor inh
CC(=O)c1cc(-c2ccc(F)cc2)n(CCC(=O)NC(C)(C)C)c1C | 5% | -9% | 6% | 50µM* | -28%
COc1cc(/C=C2\SC(=S)N(NS(=O)(=O)c3ccc(C)cc3)C2=O)ccc1O | ? | 25µM* | -13% | ? | -1%[11.4 µM]
CCN(CC)S(=O)(=O)c1ccc2c(c1)N(CC(=O)Nc1cccc(C#N)c1)C(=O)CO2 | 25% | -10%[59 µM] | · | -19% | -10%
COc1ccc(C2(c3ccc(OC)cc3)NC(=O)N(CC(=O)Nc3ccccc3C(F)(F)F)C2=O)cc1 | 3% | 79µM* | · | -4% | -27%
CN(Cc1cnccn1)C(=O)CC1C(=O)NCCN1Cc1cccc(Oc2ccccc2)c1 (stereo not given) | 19% | 50µM* | 1% | ? | -21%
CC1CCN(c2ccc3c(c2)S(=O)(=O)c2cccc(C(=O)NCc4ccc(F)cc4)c2C3=O)CC1 | 24% | 27%[2.33 µM] | 20% | -4% | -11%
Cc1ccc(CNC(=O)c2cc3c(s2)-c2c(C)cccc2OC3)cc1 | 47% | 8%[59 µM] | · | -25% | -7%
O=C1COc2ccc(C(=O)COC(=O)c3ccccc3[N+](=O)[O-])cc2N1 | 6% | ? | -1% | -4% | -23%
N#C/C(=C\Nc1ccc(Cl)cc1)S(=O)(=O)c1ccccn1 | 0% | 6% | 3% | 3% | -8%
COc1ccccc1NC(=O)c1cccc2c(Br)cccc12 | 46% | 34% | 12% | 14% | 6%
Cc1ccc(C)c(S(=O)(=O)/N=C2\C=C(NS(=O)(=O)c3ccccc3)C(=O)c3ccccc32)c1 | ? | 14µM* | · | 10µM* | 22µM*
CCN(C(=O)c1cc2c(=O)oc3ccc(C)cc3c2s1)c1ccccc1F | 56% | 2%[59 µM] | · | 1% | 13%
Cc1c(C)n(CC(O)CN2CCCCC2)c2ccccc12 (stereo not given) | ? | ? | -8% | 45µM* | 1.6µM*
Oc1ccc(-c2cn3c(n2)SCC3)cc1 | 1% | 8.9µM* | · | -11% | -28%
Cc1ccccc1NC(=O)CN1C(=O)C2C3CC(C(Br)C3Br)C2C1=O (stereo not given) | ? | 5µM* | -6% | -11% | ?
O=C(CCC1N=C2c3ccccc3N=C(SCC(=O)NCc3ccco3)N2C1=O)NCc1ccco1 (stereo not given) | 34% | -7%[59 µM] | · | 50µM* | ?
O=C(Nc1ccc(C(=O)O)cc1)/C(=C\C=C\c1ccccc1)NC(=O)c1ccccc1Br | 5% | · | · | ? | -10%
CN(C)c1ccc(C=C2C=Cc3ccccc32)cc1 | ? | · | · | · | 14µM*

High-throughput results from PubChem.
